Potency estimated from few doses data for seven compounds are collected here from publication PMC11062922 (Nature Chemical Biology, 2023).

Each structure is given as a SMILES string. Like-named read-outs stand apart in the source and are kept apart here.

Assay [1] has as its system AKT2. The arrangement: species or system human, MV4-11 + K-562 + COLO205 + SK-N-BE2 + OVCAR-8. To be noted: read-out: apparent Kd; compound concentrations: 100 nM and 1000 nM (sheet 'Samples'), CATDS: 0.183770633421974; n = 1.
For assay [2], the system named is CSNK1D. The arrangement: species or system human, MV4-11 + K-562 + COLO205 + SK-N-BE2 + OVCAR-8. Conditions: read-out: apparent Kd; compound concentrations: 100 nM and 1000 nM (sheet 'Samples'), CATDS: 0.20295054988008099; n = 1.
In assay [3] the test system is DYNC1LI1. The arrangement: species or system human, MV4-11 + K-562 + COLO205 + SK-N-BE2 + OVCAR-8. Conditions: read-out: apparent Kd; compound concentrations: 100 nM and 1000 nM (sheet 'Samples'), CATDS: 0.215188969129953; n = 1.
The test system of assay [4] is MAPK14. The arrangement: species or system human, MV4-11 + K-562 + COLO205 + SK-N-BE2 + OVCAR-8. To be noted: read-out: apparent Kd; compound concentrations: 100 nM and 1000 nM (sheet 'Samples'), CATDS: 0.21262407645477699; n = 1.
Assay [5] concerns NQO1. Set-up: species or system human, MV4-11 + K-562 + COLO205 + SK-N-BE2 + OVCAR-8. Conditions: read-out: apparent Kd, n = 1.
Assay [6] has as its system ATM. The arrangement: species or system human, MV4-11 + K-562 + COLO205 + SK-N-BE2 + OVCAR-8. To be noted: read-out: apparent Kd, compound concentrations: 100 nM and 1000 nM (sheet 'Samples'), n = 1.
The test system of assay [7] is AKT3. Set-up: species or system human, MV4-11 + K-562 + COLO205 + SK-N-BE2 + OVCAR-8. Conditions: read-out: apparent Kd, n = 1.
Assay [8] deals with EPHB4. The arrangement: species or system human, MV4-11 + K-562 + COLO205 + SK-N-BE2 + OVCAR-8. Conditions: read-out: apparent Kd; compound concentrations:100 nM and 1000 nM (sheet 'Samples'); n = 1.
Assay [9] has as its system ERCC2. Set-up: species or system human, MV4-11 + K-562 + COLO205 + SK-N-BE2 + OVCAR-8. To be noted: read-out: apparent Kd; compound concentrations:100 nM and 1000 nM (sheet 'Samples'); n = 1.
Assay [10] has as its system FER. Set-up: species or system human, MV4-11 + K-562 + COLO205 + SK-N-BE2 + OVCAR-8. Conditions: read-out: apparent Kd; compound concentrations:100 nM and 1000 nM (sheet 'Samples'); n = 1.
Assay [11] relates to PTK2B. Set-up: species or system human, MV4-11 + K-562 + COLO205 + SK-N-BE2 + OVCAR-8. Conditions: read-out: apparent Kd; compound concentrations:100 nM and 1000 nM (sheet 'Samples'); n = 1.
Assay [12] relates to TNK1. The arrangement: species or system human, MV4-11 + K-562 + COLO205 + SK-N-BE2 + OVCAR-8. To be noted: read-out: apparent Kd; compound concentrations:100 nM and 1000 nM (sheet 'Samples'); n = 1.
Assay [13] concerns TNK2. The arrangement: species or system human, MV4-11 + K-562 + COLO205 + SK-N-BE2 + OVCAR-8. To be noted: read-out: apparent Kd; compound concentrations:100 nM and 1000 nM (sheet 'Samples'); n = 1.
Assay [14] relates to DCTPP1. Set-up: species or system human, MV4-11 + K-562 + COLO205 + SK-N-BE2 + OVCAR-8. To be noted: read-out: apparent Kd; compound concentrations:100 nM and 1000 nM (sheet 'Samples'); n = 1.
Assay [15] has as its system PRKAG1. The arrangement: species or system human, MV4-11 + K-562 + COLO205 + SK-N-BE2 + OVCAR-8. To be noted: read-out: apparent Kd; compound concentrations:100 nM and 1000 nM (sheet 'Samples'); n = 1.
Assay [16] concerns CDC42. Set-up: species or system human, MV4-11 + K-562 + COLO205 + SK-N-BE2 + OVCAR-8. Conditions: read-out: apparent Kd; compound concentrations: 100 nM and 1000 nM (sheet 'Samples'), CATDS: 0.120707875604042; n = 1.
Assay [17] relates to MTOR. The arrangement: species or system human, MV4-11 + K-562 + COLO205 + SK-N-BE2 + OVCAR-8. To be noted: read-out: apparent Kd; compound concentrations: 100 nM and 1000 nM (sheet 'Samples'), CATDS: 0.13183909981737599; n = 1.
In assay [18] the test system is PIK3CA. The arrangement: species or system human, MV4-11 + K-562 + COLO205 + SK-N-BE2 + OVCAR-8. Conditions: read-out: apparent Kd; compound concentrations: 100 nM and 1000 nM (sheet 'Samples'), CATDS: 0.214179011469951; n = 1.
In assay [19] the test system is PIK3CD. Set-up: species or system human, MV4-11 + K-562 + COLO205 + SK-N-BE2 + OVCAR-8. To be noted: read-out: apparent Kd; compound concentrations: 100 nM and 1000 nM (sheet 'Samples'), CATDS: 0.39108548114929897; n = 1.
For assay [20], the system named is PKN3. The arrangement: species or system human, MV4-11 + K-562 + COLO205 + SK-N-BE2 + OVCAR-8. Conditions: read-out: apparent Kd; compound concentrations: 100 nM and 1000 nM (sheet 'Samples'), CATDS: 0.11684999356733999; n = 1.
Assay [21] concerns FLT3. Set-up: species or system human, MV4-11 + K-562 + COLO205 + SK-N-BE2 + OVCAR-8. Conditions: read-out: apparent Kd; compound concentrations: 100 nM and 1000 nM (sheet 'Samples'), CATDS: 0.41420685455441397; n = 1.
Assay [22] deals with MYLK3. The arrangement: species or system human, MV4-11 + K-562 + COLO205 + SK-N-BE2 + OVCAR-8. Conditions: read-out: apparent Kd; compound concentrations: 100 nM and 1000 nM (sheet 'Samples'), CATDS: 0.45144948525054202; n = 1.
The subject of assay [23] is AURKB. The arrangement: species or system human, MV4-11 + K-562 + COLO205 + SK-N-BE2 + OVCAR-8. Conditions: read-out: apparent Kd; compound concentrations:100 nM and 1000 nM (sheet 'Samples'); n = 1.
In assay [24] the test system is BMP2K. The arrangement: species or system human, MV4-11 + K-562 + COLO205 + SK-N-BE2 + OVCAR-8. To be noted: read-out: apparent Kd; compound concentrations:100 nM and 1000 nM (sheet 'Samples'); n = 1.
Assay [25] concerns CSNK2A1;CSNK2A3. Set-up: species or system human, MV4-11 + K-562 + COLO205 + SK-N-BE2 + OVCAR-8. Conditions: read-out: apparent Kd; compound concentrations:100 nM and 1000 nM (sheet 'Samples'); n = 1.
Assay [26] relates to CSNK2A2. The arrangement: species or system human, MV4-11 + K-562 + COLO205 + SK-N-BE2 + OVCAR-8. Conditions: read-out: apparent Kd; compound concentrations:100 nM and 1000 nM (sheet 'Samples'); n = 1.
In assay [27] the test system is JAK1. Set-up: species or system human, MV4-11 + K-562 + COLO205 + SK-N-BE2 + OVCAR-8. To be noted: read-out: apparent Kd; compound concentrations:100 nM and 1000 nM (sheet 'Samples'); n = 1.
For assay [28], the target named is Q6ZSR9 (human, UniProt Q6ZSR9). The arrangement: species or system MV4-11 + K-562 + COLO205 + SK-N-BE2 + OVCAR-8. Conditions: read-out: apparent Kd; compound concentrations:100 nM and 1000 nM (sheet 'Samples'); n = 1.
The mark [29] stands for this setting: compound concentrations:100 nM and 1000 nM (sheet 'Samples').

Q6ZSR9, sequence (Q6ZSR9 whole entry, looked up): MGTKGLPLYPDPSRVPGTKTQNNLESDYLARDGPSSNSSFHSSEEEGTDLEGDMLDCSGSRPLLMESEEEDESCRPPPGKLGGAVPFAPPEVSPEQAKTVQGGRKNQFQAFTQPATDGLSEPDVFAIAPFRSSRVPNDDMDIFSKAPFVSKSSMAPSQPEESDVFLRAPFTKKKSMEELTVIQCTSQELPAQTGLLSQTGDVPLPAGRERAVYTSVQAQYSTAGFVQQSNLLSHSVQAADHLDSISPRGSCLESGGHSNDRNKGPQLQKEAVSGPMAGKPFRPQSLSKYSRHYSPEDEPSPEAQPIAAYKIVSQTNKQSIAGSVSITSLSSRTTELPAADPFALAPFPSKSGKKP

As to `CSc1nccc(-c2c(-c3ccc(F)cc3)ncn2CCCN2CCOCC2)n1.Cl` [SB-217146-A], the potency estimated from few doses is 2140 nM in [1]; 1740 nM in assay [2]; 1560 nM in [3]; 1590 nM in assay [4]; 2010 nM in [5] (compound concentrations: 100 nM and 1000 nM (sheet 'Samples'), CATDS: 0.18936127019719301).
On to `Cc1cnc(N)c(/C=C/c2cncc(C(=O)NCCc3ccc(Cl)cc3Cl)c2)c1.Cl` [GSK190937A], for which, in [6] (CATDS: 1), the potency estimated from few doses was 186 nM.
For the compound `O=C(Nc1c(F)cccc1F)c1cc(C(=O)c2ccccc2F)c[nH]1` [GSK1326180A], the potency estimated from few doses in [7] (setting [29]) was 1080 nM; in [8], 1310 nM; in [9], 984 nM; in assay [10], 920 nM; in assay [11] it was 1070 nM; in assay [12] it was 870 nM. For the same compound, in [13], the potency estimated from few doses is 898 nM.
On to `CC(C)NC(=O)N1CC[C@H](NC2=Nc3cc(F)ccc3N(CC(F)F)c3ccc(Cl)cc32)C1` [NVS-PAK1-1], for which the potency estimated from few doses in assay [7] (setting [29]) was 1760 nM; in [14] it was 2220 nM; in assay [5] (setting [29]), 1340 nM; in assay [15], 1740 nM.
Regarding `Fc1ccc(-c2c(-c3ccncc3)nc3n2CCS3)cc1` [SKF-86055], the potency estimated from few doses is 174 nM in [6] (CATDS: 0.230066198267698); 940 nM in [16]; 688 nM in assay [17]; 201 nM in assay [18]; 71.3 nM in [19]; 1070 nM in assay [20].
With `CS(=O)(=O)Nc1ccc(N/C=C2\C(=O)Nc3ccccc32)cc1` [GW278681X], the potency estimated from few doses in assay [7] (compound concentrations: 100 nM and 1000 nM (sheet 'Samples'), CATDS: 0.228798391958558) was 1780 nM; in assay [21] it was 358 nM; in [22] it was 306 nM.
In the case of `NC(=O)Nc1sc(-c2ccc(F)cc2)cc1C(N)=O` [GW789449X], the potency estimated from few doses is 1830 nM in assay [7] (setting [29]); 1310 nM in assay [23]; 1260 nM in assay [24]; 1730 nM in [25]; 1130 nM in [26]; 711 nM in assay [27]. The potency estimated from few doses in assay [28] was 1370 nM.
